Screens as filed in PubChem BioAssay.
Sampled rows, rich in hits. Any-hit rate of the full collection: about 3.3%.
H9c2 protect: protects H9c2 cardiomyocytes from peroxide injury; AID 588492; hit rate 0.63% among 360,000; protection from H2O2 cell death, % at 20 µM; H2O2 injury protection, ATPLite, 2 h;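 active = compounds giving at least 50% protection of heart cells from peroxide-induced death in the single-dose screen, raw or plate-pattern-corrected value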;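 also: 0% = DMSO wells with peroxide and 100% = DMSO wells without peroxide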
PHOSPHO1 inh: PHOSPHO1 (human) inhibition; Q8TCT1; hit rate 1.1% among 290,000; recombinant PHOSPHO1, absorbance phosphatase assay; inhibition, % at 13.3 µM; in the data active = inhibition above about 60%
Target sequence (Q8TCT1 whole entry, looked up): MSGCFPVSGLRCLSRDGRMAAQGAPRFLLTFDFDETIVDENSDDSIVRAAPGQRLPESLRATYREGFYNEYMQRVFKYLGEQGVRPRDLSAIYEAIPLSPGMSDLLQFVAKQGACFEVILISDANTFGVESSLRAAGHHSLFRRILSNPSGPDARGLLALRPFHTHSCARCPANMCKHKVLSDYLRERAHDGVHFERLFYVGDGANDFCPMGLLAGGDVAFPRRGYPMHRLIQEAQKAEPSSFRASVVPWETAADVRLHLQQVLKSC
Efflux pump mplx: inhibitors of Candida antifungal efflux pumps expressed in yeast; S. cerevisiae Candida pump triplex, Nile Red efflux; inhibition, % at 10 µM; hit rate 0.44% among 330,000; AID 485275;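 active = plate passing quality check with inhibition over a set limit, or well fluorescence over plate mean plus 4 SD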;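 also: Nile Red retained in pooled yeast measured as flow cytometry median fluorescence; 0% = buffer negative control and 100% = Enniatin B positive control; higher means more Nile Red kept so more efflux inhibition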
Calb FLC: C. albicans growth modulation with fluconazole. C. albicans CaCi-2 (fluconazole-resistant clinical isolate) + fluconazole, Alamar Blue growth, 48 h. hit rate 0.57% among 300,000. AID 1979. growth inhibition, % (no concentration beside the values);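 active = growth inhibition above about 58% in most replicates, limit read from the data, passing the limit was not always enough; inconclusive = exactly half the replicates above a set limit; inactive = most replicates below a set limit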;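 also: all wells also contain fluconazole at 8 µg/ml as a sub-toxic cotreatment; 0% = median of DMSO wells and 100% = median of geldanamycin control wells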
Cl transport mod: KCC2 (human) Cl- transport modulation; Q9H2X9; KCC2 cells, thallium flux FluoZin-2 fluorescence; B-score of Tl+ flux slope (higher = more flux/activation; lower = inhibition) at 10 µM; hit rate 2.2% among 190,000; AID 1456;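 active = thallium flux slope and its plate-corrected score both differing from the plate sample mean at a set confidence after two filtering rounds, in either direction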;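 also: slope of fluorescence scaled to starting intensity during 10 to 20 s after thallium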
KCC2 secondary: KCC2 (human) modulation, secondary assay | shares compounds with Cl transport mod | HEK293-KCC2, thallium flux, FluoZin2 fluorescence; hits give high values | normalised thallium flux (F/F0 slope) at 10 µM | hit rate 15% among 3,700 | AID 1713;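 active = thallium flux slope above the same plate's solvent-only control mean plus 3 SD; inconclusive = the two replicate wells disagree; inactive = no significant difference from solvent-only control wells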
KCC2 bumet counter: thallium flux persisting under bumetanide in KCC2 cells, counter-screen secondary assay; shares compounds with Cl transport mod; HEK293-KCC2 + bumetanide/ouabain, thallium flux FluoZin2; hits give high values; normalized thallium flux at 10 µM; hit rate 49% among 3,700; AID 1714;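 active = thallium entry rate above the same plate's blocked-transporter control wells by more than 3 SD; inconclusive = the two repeat wells disagree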;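 also: raw slope of fluorescence over initial fluorescence between 10 and 20 s after thallium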
KCC2 sec2: KCC2 (human) modulation, second secondary assay; AID 1715; HEK293-KCC2, thallium flux FluoZin2 fluorescence; actives lie on both sides; F/F0 rise rate, 10–20 s post-thallium; hit rate 23% among 3,700; shares compounds with Cl transport mod; normalized thallium flux at 10 µM;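 active = thallium flux slope more than 3 SD above or below the plate's solvent-only control mean, mostly below; inconclusive = the two repeat wells disagreed; inactive = no significant shift from solvent-only controls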;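 also: raw slope with 0.1% DMSO as baseline and bumetanide as block control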
HEK293 Tl flux: acts in parental HEK cells, KCC2 counter-screen; shares compounds with Cl transport mod; HEK293 parental cells, thallium flux FluoZin2, ouabain; baseline-ratio fluorescence slope, 10–20 s after thallium; thallium flux rate (normalised fluorescence) at 10 µM; hit rate 46% among 3,700;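 active = thallium flux rate significantly above the same plate's solvent-only control wells, beyond their mean plus 3 SD; inconclusive = the two replicate wells gave conflicting results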
KCC2 retest ouab: modulates human KCC2 on retest with ouabain | shares compounds with Cl transport mod | HEK293-KCC2, thallium flux FluoZin2 fluorescence; bidirectional: low = inhibitor, high = activator | raw Tl+ flux slope (below DMSO = inhibition, above = activation) at 10 µM | hit rate 48% among 3,700 | AID 1717;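 active = thallium flux slope beyond 3 SD from same-plate DMSO control mean in most replicates, usually higher, sometimes lower; inconclusive = repeat tests gave conflicting results; inactive = no significant difference from controls in most replicates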;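 also: slope of initial-normalized fluorescence between seconds 10 and 20 after thallium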
HEK293 Tl flux2: counter-screen for KCC2 modulators: effect in parental HEK293 cells; shares compounds with Cl transport mod; thallium flux FluoZin-2 fluorescence slope; thallium flux slope at 10 µM; hit rate 33% among 3,700;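 active = thallium flux slope above the same plate's solvent-control mean plus 3 SD in both duplicate wells; inconclusive = duplicate wells that disagreed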;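 also: run without ouabain in cells lacking the KCC2 cotransporter; slope of fluorescence scaled to its starting value between 10 and 20 s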
Starred values were filed as active, the others as inactive; ! = a repeat was not active.

C=CCC1(C(=O)NCCO)CCN(C(=O)OC(C)(C)C)CC1 was read as H9c2 protect 5, PHOSPHO1 inh 21, Efflux pump mplx 0 and Calb FLC 13.
Screening COc1ccc(-c2ccc3c(c2)S(=O)(=O)c2cccc(C(=O)N4CCN(C5CCCCC5)CC4)c2C3=O)cc1OC returned H9c2 protect 35 and Efflux pump mplx 1.
For COc1ccc(-c2c(C#Cc3ccsc3)c3cc(-c4ccc(OC)c(F)c4)ccc3n2C)cc1 the results were H9c2 protect -4 and Efflux pump mplx 0.
`O=C(O)CCc1ccc(-c2ccc(F)cc2)n1CCC(=O)O` gave H9c2 protect 5, PHOSPHO1 inh -6, Efflux pump mplx 0, Calb FLC 19, Cl transport mod 3.2*, KCC2 secondary 0.01, KCC2 bumet counter inconclusive, KCC2 sec2 0.034, HEK293 Tl flux 0.008, KCC2 retest ouab 0.023 and HEK293 Tl flux2 0.011.
For CC1CN(C(=O)Cn2cc(SCC(=O)N3CCOCC3)c3ccccc32)CC(C)O1 (centres undefined) the results were H9c2 protect 3, PHOSPHO1 inh 37, Efflux pump mplx 0 and Calb FLC -1.
Screening C[C@@H]1CC[C@H]2C(=O)N3[C@@H](CC[C@@H](C)[C@@H]3c3ccc(Br)cc3)C(=O)N2[C@H]1c1ccc(Br)cc1 returned H9c2 protect -2, PHOSPHO1 inh 4, Efflux pump mplx 0, Calb FLC 8, Cl transport mod 5.3*, KCC2 secondary 0.0069, KCC2 bumet counter 0.0053, KCC2 sec2 0.028, HEK293 Tl flux 0.0078, KCC2 retest ouab 0.018 and HEK293 Tl flux2 0.011.
Screening Cc1cc(NC(=O)CSc2nnc(-c3ccoc3C)n2N)no1 returned H9c2 protect 8, PHOSPHO1 inh 55, Efflux pump mplx 0, Calb FLC -18 and Cl transport mod 0.91.
Screening O=C(NC(=S)Nc1cccc2ncccc12)c1cccs1 returned H9c2 protect -8, PHOSPHO1 inh -12, Efflux pump mplx 0, Calb FLC 34, Cl transport mod 8.2*, KCC2 secondary inconclusive, KCC2 bumet counter 0.035*, KCC2 sec2 0.032, HEK293 Tl flux 0.016*, KCC2 retest ouab 0.025* and HEK293 Tl flux2 0.018*.
Screening O=C(Nc1cc(S(=O)(=O)N2CCOCC2)ccc1OCC(F)(F)F)C1=COCCO1 returned H9c2 protect -2, Efflux pump mplx 1 and Calb FLC 3.
For COc1cc(-c2nnc3sc(-c4ccco4)nn23)cc(OC)c1OC the results were H9c2 protect 12, PHOSPHO1 inh 9, Efflux pump mplx 0, Calb FLC -2 and Cl transport mod 0.14.
Screening Cc1cc2cc3c(cc2nc1SCc1ccc(C(=O)O)cc1)OCCO3 returned H9c2 protect 0, PHOSPHO1 inh -8, Efflux pump mplx 1, Calb FLC -6, Cl transport mod -4.2*, KCC2 secondary 0.0076, KCC2 bumet counter 0.098*, KCC2 sec2 inconclusive, HEK293 Tl flux 0.036*, KCC2 retest ouab 0.035* and HEK293 Tl flux2 0.014*.
For CC(=O)NCCNc1nc2cc(-c3ccc(C)cc3)sc2c(=O)n1C the results were H9c2 protect 7.
For CCN1/C(=C/c2ccc3ccccc3[n+]2CCCS(=O)(=O)[O-])C=Cc2cc(C)ccc21 the results were H9c2 protect -9, PHOSPHO1 inh -113, Efflux pump mplx 0 and Calb FLC -4.
CC1=C([N+](=O)[O-])C(c2ccc3c(c2)OCO3)N(C)C(=O)N1C (centres undefined) was read as H9c2 protect 6, PHOSPHO1 inh 29, Efflux pump mplx 0 and Calb FLC 0.
For O=C(Cn1[nH]c(=O)c2ccccc2c1=O)NC1CCN(Cc2ccccc2)CC1 the results were H9c2 protect 70*, PHOSPHO1 inh 9, Efflux pump mplx 0, Calb FLC -3, Cl transport mod -4.3*, KCC2 secondary 0.018, KCC2 bumet counter 0.0038, KCC2 sec2 0.029, HEK293 Tl flux 0.0076, KCC2 retest ouab 0.017 and HEK293 Tl flux2 0.011.
Cc1nn(C)c(-c2n[nH]c(=S)n2Cc2ccco2)c1Cl was read as H9c2 protect 2, PHOSPHO1 inh -41, Efflux pump mplx 0, Calb FLC -1 and Cl transport mod 0.37.
Screening O=C(CCc1ccc(S(=O)(=O)N2CCOCC2)cc1)OCC(=O)c1ccccc1 returned H9c2 protect -1 and Efflux pump mplx 0.
Screening Cc1ccsc1/C=N\NC(=O)c1ccc2c(c1)OCO2 returned H9c2 protect -13, PHOSPHO1 inh -1, Efflux pump mplx 0, Calb FLC -14, Cl transport mod 5.9*, KCC2 secondary 0.0066, KCC2 bumet counter 0.0063*, KCC2 sec2 0.027, HEK293 Tl flux 0.011*, KCC2 retest ouab 0.02 and HEK293 Tl flux2 inconclusive.
Screening S=c1[nH]c2cc3ccccc3cc2[nH]1 returned H9c2 protect 6, PHOSPHO1 inh 25, Efflux pump mplx 0, Calb FLC inconclusive, Cl transport mod 3.3*!, KCC2 secondary 0.017, KCC2 bumet counter 0.0076*, KCC2 sec2 inconclusive, HEK293 Tl flux 0.0091*, KCC2 retest ouab 0.016 and HEK293 Tl flux2 inconclusive.
`CC(=O)Nc1ccc(S(=O)(=O)Nc2c(C)nn(-c3ccccc3)c2C)cc1` gave H9c2 protect -4, PHOSPHO1 inh 12, Efflux pump mplx 0, Calb FLC -4, KCC2 secondary 0.0067, KCC2 bumet counter 0.0043, KCC2 sec2 0.03, HEK293 Tl flux inconclusive, KCC2 retest ouab 0.016 and HEK293 Tl flux2 0.009.
For Brc1ccc(CSc2nnc(-c3ccccn3)n2Cc2ccco2)cc1 the results were H9c2 protect -2, PHOSPHO1 inh 47, Efflux pump mplx 0, Calb FLC 48, KCC2 secondary 0.0081, KCC2 bumet counter inconclusive, KCC2 sec2 inconclusive, HEK293 Tl flux 0.0045*, KCC2 retest ouab inconclusive and HEK293 Tl flux2 0.0073*.
